An excerpt weighted towards active compounds, which were near 1.5% of everything screened.
RTF Ca sens inh = cardiac RTF calcium desensitization. 340,000 compounds, 0.12% hits. inhibition, % at 7.15 µM. P19429+P45379. IANBD-labeled cardiac RTF, Ca2+ fluorescence;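 active means inhibition above the mean inhibition of all tested compounds plus 3 SD, cut at about 17% in these data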;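 further: assay run at fixed EC70 calcium of 1.6 mM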
RTF Ca sens act = cardiac RTF calcium sensitization; P19429+P45379; IANBD-labeled TnC RTF fluorescence at EC20 calcium; 0% EC20 calcium, 100% full calcium; activation, % at 7.2 µM; 340,000 compounds, 0.24% hits; AID 493008;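 active means activation above the mean over all tested compounds plus 3 SD, cut at about 30% in these data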;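 further: rise in fluorescence read as greater calcium sensitivity of cardiac thin filaments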
CRFR2-BP antag = CRF-BP/CRF-R2 complex antagonism; HEK293 CRF-R2/CRF-BP, CRF-induced calcium fluorescence; 350,000 compounds, 0.59% hits; AID 588475; inhibition, % at 11.8 µM;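 active means inhibition of the ligand-induced calcium signal above about 50% at the single tested concentration, limit read from the data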
IDE act = boosts human insulin-degrading enzyme activity in HEK cells; P14735; FAbeta-B cleavage, fluorescence polarization; 0% vehicle, 100% cell-free pure enzyme wells; activation, % at 5.96 µM; 340,000 compounds, 0.073% hits; AID 493087;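 active means activation above the mean of all tested compounds plus 3 SD, set per screening campaign, cut at about 17% in these data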
IDE cell inh = inhibits human insulin-degrading enzyme in HEK cells; inhibition, % at 5.59 µM; 320,000 compounds, 0.41% hits; P14735; FAbetaB cleavage, fluorescence polarization;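 active means percent inhibition above the average of all tested compounds plus 3 SD, set per screening campaign, cut at about 16% in these data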;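 further: IDE supplied by intact live HEK cells; FP after avidin binding of uncleaved biotin substrate so inhibition keeps polarization high; 0% = DMSO wells and 100% = 60 µM reference IDE inhibitor Ii1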
CRFBP-R2 agonist = agonists of human CRF-binding protein/CRF-R2 receptor complex | activation, % at 13.2 µM | 350,000 compounds, 0.46% hits | HEK293 CRF-R2/CRF-BP, calcium dye fluorescence (FLIPR); percent of saturating CRF peptide response;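 active means activation of at least 50%, plus an integration ratio under a set limit after plate pattern correction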;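 further: plate controls were neutral control wells without compound for no effect and CRF at EC100 for full effect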
* marks the source's active call; other numbers are inactive results; / = no result shown.

SMILES	RTF Ca sens inh	RTF Ca sens act	CRFR2-BP antag	IDE act	IDE cell inh	CRFBP-R2 agonist
COc1ccc(S(=O)(=O)Nc2nc3ccccc3nc2NCC2CCCO2)cc1 (stereo unspecified)	2	-4	113*	7	3	-1
Cc1ccccc1C1CC(=O)Oc2cc(O)ccc21 (stereo unspecified)	-63	39*	-9	-2	/	22
COc1ccccc1C1C2=C(N=c3s/c(=C/c4cccc(OCC(=O)O)c4)c(=O)n31)c1ccccc1CC2 (stereo unspecified)	-17	0	65*	4	7	0
COc1ccc(C(=O)NNC(=S)NC(=O)c2cccnc2)cc1	5	-2	-2	1	7	-1
CCOc1ccccc1N1CCN(C(=O)C2CSC3(C)CCC(=O)N23)CC1 (stereo unspecified)	-2	-4	72*	0	-8	-1
Cc1cccc(-n2c(C)cc(/C=C3\C(=N)N4N=C(CC(C)C)SC4=NC3=O)c2C)c1	3	3	-59	2	-2	71*
COC(=O)c1cc(N2CCN(C)CC2)nc2ccccc12	-62	50*	-1	4	-2	18
O=[N+]([O-])c1ccc(/C=C/C2=NN(c3ccccc3)C(c3ccco3)C2)o1 (stereo unspecified)	-4	9	-95	-19	/	66*
O=C(Nc1nnc(-c2ccccc2Cl)o1)c1ccc(S(=O)(=O)N2CCCCCC2)cc1	/	/	-11	/	5	54*
CC(=O)N/C(=C\c1ccc(F)cc1)C(=O)OCc1ccccc1	-2	-2	23	3	1	4
O=C(O)c1ccccc1SC1CC(=O)N(c2ccc3c(c2)OCO3)C1=O (stereo unspecified)	-19	10	6	-4	4	-1
CCC(=O)Nc1ccc(NC(=S)NC(=O)c2oc3ccccc3c2C)cc1	3	17	21	2	1	15
CC(=O)c1sc(NC(=O)CSC(C)C(=O)Nc2cc(C)on2)nc1-c1ccccc1 (stereo unspecified)	-7	-4	3	3	-3	-1
Cc1c(C(=O)N2CC(C(=O)N3CCCCC3)Oc3ccccc32)oc2ccccc12 (stereo unspecified)	-13	-2	75*	-3	/	-1
CC[C@@H]1CCCCc2ccccc2[C@H](C(=O)C[C@H](O)CC(C)=O)OC1=O	0	-2	51*	4	1	1
COC(=O)c1ccc(Sc2ccc(Cl)cc2)c(N)c1	-2	-4	73*	2	3	-1
Nc1ccc(S(=O)(=O)Nc2ccc(Cl)nn2)cc1	-10	-3	54*	4	1	-1
COc1ccc(NC(=S)N2CCC(N(C)CCN3CCOCC3)CC2)cc1Cl	-15	1	52*	-1	1	-8
O=C(CSc1nnc(CNC(=O)c2ccc(F)cc2)o1)NCc1ccc2c(c1)OCO2	-2	2	1	-6	8	-2
CN(C)S(=O)(=O)c1cccc(NC(=O)CSc2ncnc3ccccc23)c1	-28	3	-5	-9	4	0
Cc1ccc([C@H]2C[C@H](n3cc(-c4ccc(F)cc4)nn3)[C@@H](O)CN2CC2CCCCC2)cc1	/	/	11	/	/	6
CC1CCCCN1S(=O)(=O)c1ccc(C(=O)Nc2nnc(-c3ccccc3Cl)o2)cc1 (stereo unspecified)	-1	9	43	0	-3	23
O=C(c1cccc(N2CCCC2=O)c1)N1CCN(c2ccccc2)CC1	0	-2	21	-6	2	1
COc1ccc(C(C(=O)NC2CCCC2)N(Cc2ccccc2)C(=O)c2nsc(Cl)c2Cl)cc1 (stereo unspecified)	-1	-2	-5	8	-5	1
COCc1ccc(C(=O)N2CCCC(C(=O)c3ccc(Cl)cc3C)C2)o1 (stereo unspecified)	-3	-2	16	4	-2	-3
CCOc1ccc(-c2cn(-c3ccc(OC)cc3)c(SC)n2)cc1	1	-4	-6	-1	17*	-1
CCN(CC(=O)Nc1ccccc1C(F)(F)F)C(=O)c1ccc(-n2nc(C)c(CCC(=O)OC)c2C)cc1	-74	62*	-3	-18	/	1
